Shown is part of a subset that was picked to be rich in hits.
Shiga toxin inh = blocks Shiga toxin action in Vero cells. inhibition, % at 38.7 µM. Vero cells, Shiga toxin protein synthesis inhibition reporter. 290,000 tested, 9.2% active; in the data active = inhibition mostly above about 28%, no sharp cut-off; inactive = mostly below about 43%; note: 0% is about no effect
CHX counter = counter-screen hit for Shiga toxin inhibitors, cycloheximide. max response, %. 300,000 tested, 12% active. cell reporter, cycloheximide protein synthesis inhibition counterscreen. AID 2314; in the data active = max response mostly above about 13%, no sharp cut-off; inactive = mostly below about 14%; note: read at 38.3 µM for the half of the compounds with a filed dose; 0% is about no effect
TbPYK inhibitor = inhibitors of Trypanosoma brucei pyruvate kinase; Q57TT1; TbPYK enzyme, Kinase-Glo Plus ATP luminescence, 45 min; Potency, µM (titrated, usually from 76.8 µM), inactives show at the top dose activity, negative = inhibition, hits mostly inhibitors; 410,000 tested, 0.12% active; AID 624173; note: potency is the fitted concentration of half-maximal effect; % is set by controls: 0 for no effect and ±100 for the full control effect; nearly all actives have a fitted effect of over 50% in size
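Glycolytic pyruvate kinase of T. brucei was incubated with substrate, test compound and 130 uM ADP for 45 minutes at room temperature. Luminescent Kinase-Glo Plus signal was measured after 10 minutes.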
RE007 growth inh = less growth of the S. pombe RE007 Vpr strain | S. pombe RE007 Vpr strain, BacTiter-Glo ATP luminescence, 24 h | 360,000 tested, 0.21% active | Potency, µM (highest dose often 92.2 µM), without a hit: at the top dose activity change, negative = less growth, usual class: inhibitors | AID 651644; active = well fitted falling curve with a large enough effect; inconclusive = small, poorly fitted or top-dose-only effect; inactive = no such curve, though single readings can be large or run the other way; note: potency is the fitted concentration of half-maximal effect; % is set by controls: 0 for no effect and ±100 for the full control effect; nearly all actives have a fitted effect of over 50% in size
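Fission yeast RE007 carrying one integrated HIV-1 vpr copy, seeded at OD 0.01 in PMG+AL medium with 23 nL pinned compound. Grown 24 h at 30 degrees; viability read by BacTiter-Glo luminescence after 5 min.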
FBPA Giardia inh = inhibitors of Giardia lamblia fructose-1,6-bisphosphate aldolase | A8B2U2 | purified Giardia FBPA | Potency, µM (doses to about 59.6 µM), without a hit: at the top dose activity, negative = inhibition, actives largely listed as inhibitors | 290,000 tested, 0.71% active | AID 2451; note: potency is the fitted concentration of half-maximal effect; % is set by controls: 0 for no effect and ±100 for the full control effect; nearly all actives have a fitted effect of over 55% in size
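40 nM FBPA preincubated 10 min at RT with compound (up to 57.5 uM final), then substrate plus GAPDH/TPI/NAD/arsenate coupling and diaphorase/resazurin added. Fluorescence read after 20 min at RT, 525/598 nm.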
LmPK inh = inhibitors of Leishmania mexicana pyruvate kinase | Q27686 | purified LmPK, Kinase-Glo ATP luminescence, 1 h | Potency, µM (titrated, usually from 57.5 µM), without a hit: at the highest dose activity change, negative = inhibition, actives largely listed as inhibitors | 290,000 tested, 0.37% active; note: potency is the fitted concentration of half-maximal effect; % is set by controls: 0 for no effect and ±100 for the full control effect
Target sequence (Q27686 whole entry, looked up): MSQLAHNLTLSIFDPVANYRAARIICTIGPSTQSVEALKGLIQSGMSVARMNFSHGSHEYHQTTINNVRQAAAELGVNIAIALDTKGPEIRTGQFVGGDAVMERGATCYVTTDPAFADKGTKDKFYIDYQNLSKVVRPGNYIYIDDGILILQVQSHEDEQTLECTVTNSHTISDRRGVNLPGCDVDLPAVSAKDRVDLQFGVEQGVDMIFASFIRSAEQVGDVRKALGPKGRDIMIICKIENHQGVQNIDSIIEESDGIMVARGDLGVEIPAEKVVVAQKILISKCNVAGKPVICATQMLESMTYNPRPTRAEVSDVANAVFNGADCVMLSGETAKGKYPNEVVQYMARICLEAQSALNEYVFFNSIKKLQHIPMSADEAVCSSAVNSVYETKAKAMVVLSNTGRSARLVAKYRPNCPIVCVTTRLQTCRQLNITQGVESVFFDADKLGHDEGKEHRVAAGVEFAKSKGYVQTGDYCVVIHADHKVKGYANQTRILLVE
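ATP generated from ADP (0.1 mM) and PEP (0.5 mM) by 0.1 nM LmPK over 1 h at room temperature (pH 7.2 imidazole buffer) was detected by coupled luciferase luminescence. Values were normalized to uninhibited and no-enzyme wells.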
* marks the source's active call; other numbers are inactive results; [ ] = remark or other dose. Unless noted, calls come from the whole dose curve; as a rule, active = well fitted curve in the direction sought with a large enough effect; inconclusive = small, poorly fitted or top-dose-only effect, or another doubt; inactive = no such curve, though single readings can be large; an effect the other way counts as inactive or inconclusive.

What do the screens show for `NS(=O)(=O)c1ccc(NC(=O)/C(=C/c2ccncc2)NC(=O)c2ccccc2)cc1`?
Shiga toxin inh: -6; CHX counter: -3; TbPYK inhibitor: 0%; RE007 growth inh: 10%; FBPA Giardia inh: 4%; LmPK inh: 4%

Results for CCOC(=O)Cc1cnc(NC(=O)CSc2nc(N)cc(=O)[nH]2)s1 ?
Shiga toxin inh: -11; CHX counter: -2; TbPYK inhibitor: -14%; RE007 growth inh: 6%; FBPA Giardia inh: 1%; LmPK inh: 4%

Results for C#CCNC(=O)C1=C[C@@H](C2CCCCC2)C[C@@H](OCCCCO)O1 ?
Shiga toxin inh: 26; CHX counter: 15*; TbPYK inhibitor: 1%; RE007 growth inh: 22%; FBPA Giardia inh: -29%; LmPK inh: 10%

Results for OCCN=c1cc(-c2ccccc2)oc2ccc(Cl)cc12 ?
Shiga toxin inh: 190*; CHX counter: 52*; TbPYK inhibitor: -8%; RE007 growth inh: -23%; LmPK inh: -1%

Results for NNC(=O)COc1ccc(F)cc1 ?
Shiga toxin inh: -8; CHX counter: -2; TbPYK inhibitor: -16%; RE007 growth inh: -7%; FBPA Giardia inh: -1%; LmPK inh: 4%

What do the screens show for `Cn1c(=N)n(CC(=O)C(C)(C)C)c2ccccc21`?
Shiga toxin inh: 148*; CHX counter: 27*; TbPYK inhibitor: -1%; RE007 growth inh: -19%; FBPA Giardia inh: 1%; LmPK inh: -5%

How did CC(C)CCNC(=O)N1CCN(S(=O)(=O)c2ccc3c(ccn3C)c2)CC1 do in these assays?
TbPYK inhibitor: -1%

What do the screens show for `CCOC(=O)N1CCC(NC(=O)c2ccc3c(c2)sc2nc(-c4ccc(OC)cc4)cn23)CC1`?
Shiga toxin inh: 57*; CHX counter: 20*; FBPA Giardia inh: 1%; LmPK inh: -7%

Results for CC1(C)O[C@@H]2O[C@H]([C@H](O)CO/N=C3/[C@H]4O[C@@H]4[C@@H](O)[C@H]4[C@H]3CCn3c(=O)n(-c5ccccc5)c(=O)n34)[C@@H](O)[C@@H]2O1 ?
FBPA Giardia inh: -1%[12.9 µM]

How did CCC1CCCCN1C(=O)COC(=O)c1cc2ccccc2cc1O (stereo unspecified) do in these assays?
Shiga toxin inh: 80*; CHX counter: 50*; TbPYK inhibitor: 6%; RE007 growth inh: inconclusive; FBPA Giardia inh: -3%; LmPK inh: 12%

Results for CCCCCCCCCCCCCCCCCCCCCCCCCCCCCC ?
Shiga toxin inh: -3; CHX counter: -3; FBPA Giardia inh: 5%

How did CC(=O)c1ccc(-c2nc3ccccc3n2C)o1 do in these assays?
Shiga toxin inh: 57*; CHX counter: 36*; TbPYK inhibitor: -24%; RE007 growth inh: -15%; FBPA Giardia inh: -14%; LmPK inh: 16µM*

How did Cc1n[nH]c(=S)n1/N=C/c1cccc(OCc2ccccc2)c1 do in these assays?
Shiga toxin inh: 58*; CHX counter: 15; TbPYK inhibitor: inconclusive; RE007 growth inh: -11%; FBPA Giardia inh: 1%; LmPK inh: 0%

Results for CCNC(=O)C1CCCN(C(=O)c2cccc(C(F)(F)F)c2)CC1 (stereo unspecified) ?
TbPYK inhibitor: 3%; RE007 growth inh: -9%[18.4 µM]

What do the screens show for `Cc1ccccc1NS(=O)(=O)c1cc(C(=O)NCCSC2CCCCC2)ccc1C`?
Shiga toxin inh: 21; CHX counter: 2; TbPYK inhibitor: -9%; RE007 growth inh: 11µM*; FBPA Giardia inh: -3%; LmPK inh: -1%

Results for Cc1ccc2nc(Cl)c3cc(C(=O)N(C)C4CCCCC4)sc3c2c1 ?
TbPYK inhibitor: 0%

How did CSc1nccc(NC(=O)c2cccc(Br)c2)n1 do in these assays?
Shiga toxin inh: 35; CHX counter: 23*; TbPYK inhibitor: -1%; RE007 growth inh: 6%; FBPA Giardia inh: 20%; LmPK inh: 4%

How did Cc1ccc(NC(=O)c2ccc3nsnc3c2)c(C)c1 do in these assays?
Shiga toxin inh: 35*; CHX counter: 30*; TbPYK inhibitor: -9%; RE007 growth inh: 4%; FBPA Giardia inh: -9%; LmPK inh: 0%

Results for COc1ccccc1-c1ccc(SCc2ccccc2)nn1 ?
Shiga toxin inh: 76*; CHX counter: 38*; TbPYK inhibitor: 3%; RE007 growth inh: -23%; FBPA Giardia inh: -4%; LmPK inh: 4%

Assay outcomes from PubChem.
